Screening data from PubChem.
Hits are enriched below; roughly 2.4% of the tested compounds scored in any of these assays.
Pol iota inh: DNA polymerase iota (human) inhibition; Pol iota fluorescent replication assay, 10 min; Potency, µM (doses to about 115 µM), actives largely listed as inhibitors; 390,000 tested, 1% active
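Pol iota at 10 nM preincubated 15 min with compounds at room temperature; reaction started with fluorescent substrate, 50 nM final. Fluorescence read kinetically at 0 and 10 min; buffer-only wells as negative control.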
POLK inh: blocks human DNA polymerase kappa activity. Q9UBT6. purified Pol kappa, fluorescent DNA synthesis assay, 10 min. Potency, µM (doses to about 107 µM), usual class: inhibitors. 400,000 tested, 0.53% active. AID 588579
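Readout: fluorescence, taken kinetically at 0 and 10 min. Conditions: 10 nM Pol kappa, 15 min RT compound preincubation, 50 nM substrate final. Controls: enzyme-free buffer wells.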
Pol eta inh: blocks human DNA polymerase eta activity; Q9Y253; recombinant Pol eta, fluorescent DNA replication assay; Potency, µM (titrated, usually from 114 µM), most hits filed as inhibitors; 390,000 tested, 1.2% active
Target sequence (Q9Y253 whole entry, looked up): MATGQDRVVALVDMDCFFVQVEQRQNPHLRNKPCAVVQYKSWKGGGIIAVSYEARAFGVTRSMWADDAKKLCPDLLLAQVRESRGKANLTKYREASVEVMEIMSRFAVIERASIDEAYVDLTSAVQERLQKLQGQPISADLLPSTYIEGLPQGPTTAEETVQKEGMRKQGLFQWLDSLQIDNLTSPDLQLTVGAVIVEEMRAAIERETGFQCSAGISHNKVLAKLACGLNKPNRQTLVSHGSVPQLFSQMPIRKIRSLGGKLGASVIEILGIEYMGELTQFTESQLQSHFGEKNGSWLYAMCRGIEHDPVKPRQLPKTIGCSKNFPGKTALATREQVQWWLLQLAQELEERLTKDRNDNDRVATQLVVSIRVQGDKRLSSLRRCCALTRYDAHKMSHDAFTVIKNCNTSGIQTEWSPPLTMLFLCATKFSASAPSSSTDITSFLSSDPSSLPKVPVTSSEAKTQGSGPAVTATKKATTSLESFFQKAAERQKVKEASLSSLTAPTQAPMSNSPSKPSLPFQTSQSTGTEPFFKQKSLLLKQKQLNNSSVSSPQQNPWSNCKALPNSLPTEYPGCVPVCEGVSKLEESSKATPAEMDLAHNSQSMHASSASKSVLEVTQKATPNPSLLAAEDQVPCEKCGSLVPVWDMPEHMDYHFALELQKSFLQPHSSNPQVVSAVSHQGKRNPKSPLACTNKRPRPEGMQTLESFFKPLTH
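Pol eta (10 nM) was preincubated with compounds for 15 min at room temperature, after which fluorescent replication substrate (50 nM final) was added to start the reaction. Fluorescence was read kinetically at 0 and 10 min.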
TDP1 block: inhibitors of human tyrosyl-DNA phosphodiesterase TDP1; Q9NUW8; Potency, µM (series often up to 130 µM), usual class: inhibitors; 350,000 tested, 0.28% active; recombinant TDP1, AlphaScreen DNA substrate cleavage; AID 485290; also: nearly all actives have a fitted effect of over 40% in size
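AlphaScreen read-out: signal falls as enzyme removes the 3' tyrosine-FITC from a 5'-biotinylated DNA oligo (15 nM, 5 min, RT). Enzyme was E. coli-made recombinant Tdp1 at 1 nM, exposed to compound for 15 min beforehand; beads 10 ug/ml, 10 min.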
Pol beta inh: inhibitors of human DNA polymerase beta. Pol beta primer extension/strand displacement, fluorescence kinetic. Potency, µM (doses to about 114 µM), usual class: inhibitors. AID 485314. 340,000 tested, 1.3% active. P06746
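Human Pol beta at 10 nM; strand-displacement substrate 50 nM final. Compound exposure 15 min at room temperature before start, reaction 10 min at room temperature.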
Numbers stand for hits; – = inactive; ? = inconclusive; · = no result shown; ! = not active in a repeat; [ ] = another dose, or the depositor's remark. Calls follow the shape of the dose curve; as a rule, active = well fitted curve in the direction sought with a large enough effect; inconclusive = small, poorly fitted or top-dose-only effect, or another doubt; inactive = no such curve, though single readings can be large; an effect the other way counts as inactive or inconclusive.

SMILES	Pol iota inh	POLK inh	Pol eta inh	TDP1 block	Pol beta inh
O=C(CN1CCN(c2ccccc2F)CC1)c1ccc(O)c(O)c1	45µM	?	?	·	–
CCN(CCCNC(=O)c1cc2cc3ccc(OC)cc3nc2s1)c1ccccc1	79.4µM	79.4µM	?	·	11.2µM
COc1cc(/C=C/CO)ccc1O[C@@H]1O[C@H](CO)[C@@H](O)[C@H](O)[C@H]1O	–	–	–	·	·
COc1ccc(C(=O)CSc2nnc(-c3ccco3)c(-c3ccco3)n2)cc1	?	–	13µM	–	13µM
Cc1cc(C)nc(Sc2ccc([N+](=O)[O-])cc2[N+](=O)[O-])n1	–	–	?	–	–
COc1ccc(Cc2nnc(SCC(=O)Nc3cc(Cl)ccc3OC)[nH]c2=O)cc1	–	–	–	–	·
Clc1cc(Cl)c(OCC#CI)cc1Cl	·	–[19.4 µM]	·	·	·
Cn1c(NC2=NC3(CCCC3)C3=C(CCCC3=O)N2)nc2ccccc21	·	·	·	–	·
O=[N+]([O-])c1ccccc1S(=O)(=O)N1CCN(c2nc(-c3cccs3)nc3ccccc23)CC1	–	–	·	–	·
CNS(=O)(=O)c1cccc(C(=O)NCC2(N3CCCCC3)CCCCC2)c1	?	–	–	50.1µM	?
Cc1cc(Cl)ccc1NS(=O)(=O)c1ccc2c(c1)CCN2S(C)(=O)=O	–	–	–	–	–
c1ccc2c(c1)nc1n2CCS1	–	89µM	–	–	–
Cc1cc(C)c(C#N)c(SCC(=O)c2ccccc2)n1	–	–	–	–	–
CCCc1nn2c(=O)cc(COC(=O)c3cccc(NC(=O)c4cccs4)c3)nc2s1	?	–	–	–	3.55µM
COc1ccc(N(C(=O)c2ccc(OC)c(OC)c2)S(=O)(=O)c2ccc(Cl)cc2)cc1	89µM	79µM	–	–[12.3 µM]	–
CN1CCN(c2ncc3nc(CCc4ccccc4)c(=O)n(C4CC4)c3n2)CC1	·	–	·	·	·
O=C(N/N=C/c1c(O)ccc2ccccc12)c1cccnc1	–	–	–	·	–
CC(=O)c1ccc2c3c(cccc13)C(=O)N(CCc1ccccc1)C2=O	?	?	28.2µM	–	31.6µM
O=C(N/N=C/c1ccccn1)c1cc(-c2cccc3ccccc23)n[nH]1	–	–	–	–	–
CC(NC(=O)/C(C#N)=C/c1ccco1)c1ccccc1 (centres undefined)	–	–	–	·	–
CCOC(=O)CNC(=O)O[C@@H]1Cc2cc(OC)ccc2O[C@H]1c1cccc(OC)c1	·	·	·	–	·
CC1(NC(=O)CC[N+](C)(C)CCO)CS(=O)(=O)CC1S(=O)(=O)[O-] (centres undefined)	·	·	·	–	2µM
O=C(O)CNS(=O)(=O)c1ccc2c(c1)CCCC2	–	–	–	50.1µM	–
Nc1nc(Nc2cc(F)cc(F)c2)nc(NC2CCCC2)n1	·	·	·	–	·
CCOC(=O)CNC(=O)c1cc2c(=O)n3cccc(C)c3nc2n1C	–	–	–	–	70.8µM
SMILES	Pol iota inh	POLK inh	Pol eta inh	TDP1 block	Pol beta inh
CCc1cc(C(=O)Cc2cnn(-c3ccccc3)c2)c(O)cc1O	–	–	–	–	–
CCc1ccc(NC(=O)C(C)Sc2nc(-c3ccco3)c(C#N)c(=O)[nH]2)cc1 (centres undefined)	?	–	17.8µM	–	–
Cc1nc(N=Nc2ccc(S(=O)(=O)O)cc2S(=O)(=O)O)c(COP(=O)(O)O)c(C=O)c1O	–	?	–	20µM	–
Cc1cc(C)cc(NS(=O)(=O)c2ccc3[nH]cc(C(=O)NC4CCCCC4)c(=O)c3c2)c1	–	–	–	–	?
O=C(Cn1cc(CNCc2ccccc2)nn1)Nc1cc(C(F)(F)F)ccc1Cl	·	·	·	–	·
Cc1cc(C(=O)O)ccc1-n1c(C)cc(/C=C2\SC(=O)NC2=O)c1C	?	–	50µM	–	?
Cc1cnc(C=NNC(N)=S)c2cccc(N)c12	2.2µM	?	5µM	·	·
COc1ccc(C(=O)N(Cc2ccco2)Cc2ccco2)c(O)c1	·	·	·	–	·
Cc1ccc(S(=O)(=O)N2CCN(c3nc(-c4cccs4)nc4ncccc34)CC2)cc1	–	–	·	·	·
O=C(O)c1ccc2[nH]c3c(c2c1)CSCC3	–	?	8.91µM	20µM	?
CCC1CN(C(=O)N2CCC(C(=O)NCc3cccc(F)c3)CC2)c2cc(C)ccc2O1 (centres undefined)	79.4µM	?	–	–	–
NS(=O)(=O)c1ccc(NC(=O)CSc2ncnc3ccccc23)cc1	–	–	–	–	31.6µM
CC(C)(C)c1ccc(C(=O)CCCN2CCC(OC(c3ccccc3)c3ccccc3)CC2)cc1	·	–	·	–	·
c1csc(-c2nn3c(-c4ccncc4)nnc3s2)c1	·	·	·	–	–
O=C(O)C1C(c2ccccc2)C(C(=O)OCc2ccco2)C1c1ccccc1 (centres undefined)	?	–	79.4µM	–	?
O/N=C1/CCc2cccc3cccc1c23	–	–	–	–	–
CCCc1ccc(C(=O)NNC(=O)c2ccc(Cl)cc2)cc1	?	–	?	–	32µM
CN(C)c1ccc(O)c2c1CC1CC3[C@@H](N(C)C)C(=O)C(C(N)=O)=C(O)[C@]3(O)C(=O)C1=C2O (some centres undefined)	–	–	?	·	?
CC(=O)N1CCc2cc(Br)cc(S(=O)(=O)N3CCC(C(=O)Nc4cccc(C)c4C)CC3)c21	?	–	–	–	45µM
C=C/C(C)=C/C[C@H]1C(=C)CCC2[C@](C)(C(=O)O)CCC[C@@]21C (some centres undefined)	?	?	8.9µM	·	·
CC(=O)Nc1cccc(-n2nnc(SCC(=O)Nc3ccc(F)c(Cl)c3)n2)c1	79.4µM	–	?	–	?
CCn1cc(CN2CCC(n3nccc3NC(=O)c3ccc4c(c3)OCO4)CC2)c(C)n1	–	–	–	1.78µM	–
NN1C(=O)c2cccc3c(C(=O)O)ccc(c23)C1=O	–	–	?	–	–
CCc1ccc2oc(-c3cccc(NC(=O)c4ccc(-c5cccc([N+](=O)[O-])c5)o4)c3)nc2c1	–	–	–	–	–
O=C1N/C(=N/NC(=O)c2cccc3ccccc23)S/C1=C\c1ccccc1OCc1ccccc1	28.2µM	50.1µM	22.4µM	–	50.1µM
SMILES	Pol iota inh	POLK inh	Pol eta inh	TDP1 block	Pol beta inh
CC(C)Cn1c(SCc2nnc(-c3cccs3)o2)nc(O)cc1=O	25µM	–	?	–	–
Cc1ccc(NC(=O)Cn2cncc2-c2ccc([N+](=O)[O-])cc2)cc1C	?	–	?	–	35.5µM
COc1ccc(-c2nc(-c3ccccc3)c(-c3ccc(F)cc3)[nH]2)c(OC)c1C	–	–	–	·	–
COc1cc2c(NC3CCN(C)CC3)nc(N3CCCN(C)CC3)nc2cc1OCCCN1CCOCC1	–	–	·	·	·
Cc1nnc(N2CCN(c3ccccc3F)CC2)c2c1nnn2Cc1ccccc1Cl	–	–	–	–	–
COc1ccc(C(=O)OCC(=O)N2CCc3ccccc3C2)cc1OC	–	–	–	–	·
O=C(COC(=O)c1n[nH]c2ccccc12)NC(=O)NC12CC3CC(CC(C3)C1)C2	–	–	?	–	35µM
